Each structure is given as a SMILES string. Results with a measured potency or affinity are listed apart. Results filed as inconclusive are left out. The source made the active and inactive calls.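 Rule for the calls: active = signal loss from cell killing with fitted potency at or below twice the top valid dose; inconclusive = flat drop of 30 to 70%, or unreliable curve fit; inactive = opposite direction, flat within 30%, or weaker potency.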

The nature of this assay: A549 cell cytotoxicity, dose response, cytotoxicity control, cherry-picks, 26 µM top dose (AID 1053119). The settings on record: A549 viability, CellTiter-Glo ATP luminescence, 72 h; series mostly up to 26 µM.
`COC(=O)C[C@@H]1CC[C@H]2[C@H](COc3ccc(NC(=O)Cc4cccs4)cc3C(=O)N2C)O1`: the call was inactive.

In the case of `C[C@@H]1CN([C@H](C)CO)C(=O)c2cccc(NC(=O)Nc3ccc(C(F)(F)F)cc3)c2O[C@H]1CN(C)C(=O)Nc1cccc2ccccc12`, the outcome was inactive.

For `COc1ccccc1CC(=O)OC(C)C(=O)Nc1ccc(S(=O)(=O)N2CCCCC2)cc1` (stereo not drawn), the call was inactive.

Take `COCC(C)n1c(SCc2nc(N)nc(Nc3ccccc3C)n2)nc2ccccc2c1=O` (stereo not drawn): the outcome was inactive.

In the case of `COc1ncccc1C(=O)NC1CCCc2c1cnn2-c1ccc(C)c(C)c1` (stereo not drawn), the compound was classed as inactive.

On to `CC1CN(C(=O)c2cc3c(=O)n4ccccc4nc3n2C)CC(C)O1` (stereo not drawn), for which the result was inactive.

For `N#C[C@@H]1[C@H](c2ccccc2C2=CCCCC2)[C@@H](CO)N1S(=O)(=O)c1ccccc1`, the compound was called inactive.

As to `Cc1ccc(C(O)c2ncc(-c3cccc4ccccc34)[nH]2)cc1F` (stereo not drawn), the outcome was inactive.

As for `Cc1ccccc1S(=O)(=O)N1CC[C@H]2[C@H](CO)Nc3ccc(-c4ccc(C#N)cc4)cc3[C@H]21`, the call was inactive.

Turning to `COc1cccc(S(=O)(=O)N2CC[C@@H]3[C@H]2c2cc(-c4ccc(C#N)cc4)ccc2N[C@@H]3CO)c1`, the call was inactive.

In the case of `Cc1ccc([N+](=O)[O-])cc1NC(=O)CN(C(=O)c1ccccc1Cl)C1CCCCC1`, the result was inactive.

As for `NC(=O)C1=C[C@H](c2coc3ccccc3c2=O)C[C@H](OCCCCO)O1`, the compound was called inactive.

Regarding `CO[C@@H]1CN(C)C(=O)c2cc(NC(=O)Nc3ccc(Cl)c(Cl)c3)ccc2OC[C@H](C)NC[C@@H]1C`, the call was inactive.

For `C[C@H](CO)N1C[C@H](C)[C@@H](CN(C)Cc2ccc(-c3ccccc3)cc2)Oc2ccc(NC(=O)CCCN(C)C)cc2C1=O`, the compound was called inactive.

In the case of `CCOC(=O)c1cnc(SCc2nc(N)nc(Nc3ccc(OC)cc3)n2)nc1N`, the call was inactive.

For `COC(=O)C[C@@H]1CC[C@@H]2[C@@H](COc3ccc(NC(=O)Cc4cccs4)cc3C(=O)N2C)O1`, the compound was called inactive.

Consider `CCN(Cc1ccncc1)C(=O)c1ccc2c(c1)S(=O)(=O)c1ccccc1C2=O`, for which the compound was classed as inactive.

Turning to `O=S(=O)(c1ccccc1F)N1CC[C@@H]2[C@H]1c1cc(-c3cccc(F)c3)ccc1N[C@@H]2CO`, the compound was classed as inactive.

As to `Cc1cccc(N2CCN(S(=O)(=O)c3cn(C)cn3)CC2)c1C`, the call was inactive.

Take `COc1ccc(-c2csc(CCn3nc(C)cc3C)n2)cc1OC`: the outcome was inactive.

With `C[C@H](CO)N1C[C@H](C)[C@H](CN(C)C(=O)c2cccc(F)c2)Oc2ncc(-c3ccccc3)cc2C1=O`, the call was inactive.

Consider `COCC(=O)Nc1ccc2c(c1)C(=O)N(C)[C@@H]1CC[C@@H](CC(=O)NCc3ccccc3Cl)O[C@@H]1CO2`, for which the outcome was inactive.

Turning to `COc1ccccc1N(CC(=O)N(CC(C)C)CC(C)C)S(=O)(=O)c1cccs1`, the compound was classed as inactive.

Take `Cc1cc(C)c(S(=O)(=O)Nn2cnnc2)c(C)c1`: the compound was called inactive.

Consider `Nc1nc(-c2cc3c(cc2Cl)OCCO3)cs1`, for which the compound was classed as inactive.

For the compound `Cc1cccc(NC(=O)Nc2ccc(S(=O)(=O)Nc3onc(C)c3C)cc2)c1`, the compound was called inactive.

In the case of `CO[C@H]1CN(C)C(=O)c2cc(NC(C)=O)ccc2OC[C@@H](C)N(C(=O)CN2CCOCC2)C[C@H]1C`, the result was inactive.

Consider `Cc1ccc(Nc2nnc(SCc3ccccc3)s2)cc1`, for which the compound was called inactive.

Regarding `C[C@H](O)C#Cc1ccc2c(c1)O[C@H](CN(C)C)[C@@H](C)CN([C@H](C)CO)S2(=O)=O`, the outcome was inactive.

With `CCCCOc1ccc(C(C)NC(=O)C2CCCN(S(=O)(=O)CCC)C2)cc1` (stereo not drawn), the compound was classed as inactive.

Take `O=C(CCC(=O)c1cccs1)NCc1cccnc1`: the result was inactive.

As to `C[C@@H]1CN([C@H](C)CO)C(=O)c2cc(NC(=O)C3CCCCC3)ccc2O[C@H]1CN(C)Cc1ccc(-c2ccccc2)cc1`, the compound was called inactive.

`C[C@@H]1CN([C@H](C)CO)C(=O)c2cc(NC(=O)C3CCCCC3)ccc2O[C@@H]1CN(C)Cc1ccc(-c2ccccc2)cc1`: the compound was called inactive.

Consider `COC(=O)C[C@H]1CC[C@H]2[C@H](COc3ccc(NC(=O)Cc4cccs4)cc3C(=O)N2C)O1`, for which the call was inactive.

For `COC(=O)c1cn(CC(=O)NCc2ccco2)c2ccccc12`, the compound was called inactive.

As to `Cc1ccc(N(CC(=O)NCc2ccco2)S(=O)(=O)c2ccccc2)cc1`, the compound was classed as inactive.

Consider `CC(=O)Nc1cccc(-c2ccnc3c2CC(C)(C(=O)Nc2cccc(C(F)(F)F)c2)O3)c1` (stereo not drawn), for which the call was inactive.

Consider `O=C(CCNS(=O)(=O)c1cccc2nonc12)NC1CCCc2ccccc21` (stereo not drawn), for which the call was inactive.

(Values after PubChem BioAssay AID1053119 (Broad Institute, 2014).)
